System: T1, JNK1
T1 construct: gene MAPK8
Details: concentration: 1 μM, replicates: in singlicate; n = 1
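Note: KINOMEscan kinase panel screen.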

Row | Structure (SMILES) | %Inh [%]
1 | COc1cc2c(cc1OC[C@@H](O)CO)ncc1c3ccc(C#N)cc3[nH]c21 | 15
2 | O=C(NCCCN1CCOCC1)c1cccc(Nc2nccc(Nc3ccc(Oc4ccccc4)cc3)n2)c1 [GW663929] | 33
3 | Cc1ccc(NC(=O)c2ccnc(N3CCN(C)CC3)c2)cc1-c1ccc(C(=O)NCC2CC2)cc1 [GW775604] | 0
4 | O=C(Nc1n[nH]c2cc(-c3cccc(F)c3)ccc12)C1CC1 [SB-735464] | 23
5 | COc1ccc(Nc2nccc(N3CCC(NC(=O)Nc4cccc(C(C)=O)c4)C3)n2)cc1 (centres unmarked) [GSK1379731] | 14
6 | COCCNC(=O)c1ccc(-c2cc(C(=O)NC3CC3)cc(F)c2C)cc1 [GW868318] | 38
7 | COc1ccc(CNC(=O)NC2CCN(c3ccnc(Nc4ccc(OC)cc4)n3)C2)cc1 (centres unmarked) [GSK1379727] | 32
8 | Nc1nccc(-c2c(-c3ccc(F)cc3)ncn2C2CCN(CC(F)(F)F)CC2)n1 [SB-236560] | 63
9 | O=C(NCCNc1ccnc(Nc2ccc(F)cc2)n1)Nc1ccccc1F [GSK1379880] | 32
10 | O=C(Nc1cccc(-c2nn3ncccc3c2-c2ccnc(Nc3cccc(C(F)(F)F)c3)n2)c1)c1c(F)cccc1F [GSK299495] | 31
11 | COc1ccc(Nc2ncc(C#N)c(Nc3ccccc3C(N)=O)n2)cc1N1CCN(C)CC1.Cl [GSK1558669] | 99.5
12 | O=c1cc(N2CCOCC2)nc2n(Cc3cccc4ccccc34)ccn12 [GSK2333389] | 21
13 | Fc1ccc(-c2ncn(CCCN3CCOCC3)c2-c2ccccn2)cc1 [SB-211742] | 20
14 | CN1c2ccc(NCc3ccc(F)cc3)cc2-c2c(cnn2C)S1(=O)=O | 0
15 | Nc1nc(-c2ccc3c(N)n[nH]c3c2)cc(N2CCCC2)n1 [GSK2227430] | 5
16 | [2H]C([2H])(c1cccc(C(F)(F)F)c1C)n1ccn2c(=O)nc(N3CCOCC3)cc12 [GSK2336394] | 21
17 | COc1cc2ncn(-c3cc(OCc4sccc4Cl)c(C(N)=O)s3)c2cc1OC [GSK448459] | 20
18 | COc1cc2c(cc1OCCN1CCN(C)CC1)ncc1c3ccc(C#N)cc3[nH]c21 | 19
19 | Cc1nnc(-c2ccc3occ(-c4ccc(C(C)O)cc4)c3c2)o1 (centres unmarked) | 2
20 | Cn1cc(-c2ccc3c(c2)CCN3C(=O)Cc2ccccc2Cl)c2c(N)ncnc21 [GSK2608885] | 19

System: T2, JNK2
T2 construct: gene MAPK9
Details: concentration: 1 μM, replicates: in singlicate; n = 1

Row | Structure (SMILES) | %Inh [%]
21 | N#Cc1ccc(-c2cc(-c3c[nH]nc3-c3ccccn3)ccn2)cc1 [GW693028] | 59
22 | CCc1ccnc(/C=C/c2n[nH]c3cc(Sc4ccccc4C(=O)NC)ccc23)c1 | 3
23 | Cc1cccc(-c2nc(Nc3ccc4ncsc4c3)c3ccccc3n2)n1 [GW867588] | 8
24 | O=C1NC(=O)C(N2CCc3ccccc32)=C1c1cccc(Cl)c1 [SB-408010] | 34
25 | NS(=O)(=O)c1cccc(-c2ccc3ncc(N4CCOCC4)nc3c2)c1 [GSK1535721] | 0
26 | CN1c2ccc(CNc3ccc(F)cc3)cc2-c2c(cnn2C)S1(=O)=O | 0
27 | Cn1ccc2ncnc(Oc3ccc(NC(=O)Nc4ccncc4)c(Cl)c3)c21 | 0
28 | COc1cc(Nc2nccc(N3CCC(NC(=O)c4cccc(NC(C)=O)c4)C3)n2)cc(OC)c1OC (centres unmarked) [GSK1379754] | 22
29 | CSc1ccc(-c2cc3ncnc(SCC(=O)O)c3s2)cc1 | 10
30 | CC(C)(C)n1cnc2c(N)ncnc21 [SKF-97359] | 0
31 | Cc1nnc(-c2ccc(C)c(-c3ccc(C(=O)Nc4ccc(NS(C)(=O)=O)cc4)cc3)c2)o1 [GW702865] | 0
32 | COc1ccc(S(=O)(=O)NC2CCN(c3cc(C)nc(Nc4cccc(C#N)c4)n3)CC2)cc1.O=C(O)C(F)(F)F [GSK1653539] | 28
33 | Cc1c2ccc(N(C)c3ccnc(Nc4cccc(S(N)(=O)=O)c4)n3)cc2nn1Cc1ccccc1.Cl.Cl [GW787226] | 0
34 | COc1cc2c(cc1OC[C@@H](O)CO)ncc1c3ccc(C#N)cc3[nH]c21 | 0
35 | O=C(NCCCN1CCOCC1)c1cccc(Nc2nccc(Nc3ccc(Oc4ccccc4)cc3)n2)c1 [GW663929] | 25
36 | Cc1ccc(NC(=O)c2ccnc(N3CCN(C)CC3)c2)cc1-c1ccc(C(=O)NCC2CC2)cc1 [GW775604] | 0
37 | O=C(Nc1n[nH]c2cc(-c3cccc(F)c3)ccc12)C1CC1 [SB-735464] | 12

Row | Structure (SMILES) | %Inh [%]
38 | COc1ccc(Nc2nccc(N3CCC(NC(=O)Nc4cccc(C(C)=O)c4)C3)n2)cc1 (centres unmarked) [GSK1379731] | 15
39 | COCCNC(=O)c1ccc(-c2cc(C(=O)NC3CC3)cc(F)c2C)cc1 [GW868318] | 49
40 | COc1ccc(CNC(=O)NC2CCN(c3ccnc(Nc4ccc(OC)cc4)n3)C2)cc1 (centres unmarked) [GSK1379727] | 19
41 | Nc1nccc(-c2c(-c3ccc(F)cc3)ncn2C2CCN(CC(F)(F)F)CC2)n1 [SB-236560] | 91.3
42 | O=C(NCCNc1ccnc(Nc2ccc(F)cc2)n1)Nc1ccccc1F [GSK1379880] | 19
43 | O=C(Nc1cccc(-c2nn3ncccc3c2-c2ccnc(Nc3cccc(C(F)(F)F)c3)n2)c1)c1c(F)cccc1F [GSK299495] | 27
44 | COc1ccc(Nc2ncc(C#N)c(Nc3ccccc3C(N)=O)n2)cc1N1CCN(C)CC1.Cl [GSK1558669] | 100
45 | O=c1cc(N2CCOCC2)nc2n(Cc3cccc4ccccc34)ccn12 [GSK2333389] | 0
46 | Fc1ccc(-c2ncn(CCCN3CCOCC3)c2-c2ccccn2)cc1 [SB-211742] | 0
47 | CN1c2ccc(NCc3ccc(F)cc3)cc2-c2c(cnn2C)S1(=O)=O | 0
48 | Nc1nc(-c2ccc3c(N)n[nH]c3c2)cc(N2CCCC2)n1 [GSK2227430] | 12
49 | [2H]C([2H])(c1cccc(C(F)(F)F)c1C)n1ccn2c(=O)nc(N3CCOCC3)cc12 [GSK2336394] | 23
50 | COc1cc2ncn(-c3cc(OCc4sccc4Cl)c(C(N)=O)s3)c2cc1OC [GSK448459] | 11
51 | COc1cc2c(cc1OCCN1CCN(C)CC1)ncc1c3ccc(C#N)cc3[nH]c21 | 0
52 | Cc1nnc(-c2ccc3occ(-c4ccc(C(C)O)cc4)c3c2)o1 (centres unmarked) | 0
53 | Cn1cc(-c2ccc3c(c2)CCN3C(=O)Cc2ccccc2Cl)c2c(N)ncnc21 [GSK2608885] | 55

Source: article PMC5540273 (PLoS ONE, 2017)
